# Data taken from PubChem BioAssay (NCI).
# The panel holds about 83,000 compounds, 20% with a hit somewhere; the sample as a whole holds those more often.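 Cell lines were cultured in 96-well plates, exposed to a single compound concentration, and assessed for percent growth 48 hours later.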 Calls of active or inactive are those of the source. Rule for the calls: active = growth percent below 10; inactive = the rest.
# Test system: HL-60(TB) leukemia
# Test: NCI-60 one-dose screen, 48 h (100 = growth as untreated, 0 = no growth, -100 = all killed)
# Conditions: 10 µM unless noted
row,SMILES,growth
1,CC(=O)Nc1ccc2oc(=O)ccc2c1,67.8% (inactive)
2,O=C1CSC(c2ccccc2O)N1c1nnc(Cn2cnnc2)o1 (stereo not given),61.1% (inactive)
3,Cc1cccc(C(=O)N(C(C)C)C(C)C)c1,99.1% (inactive)
4,O=C(Nc1ccccc1)P(=O)(O)c1ccccc1,92.2% (inactive)
5,C=C1C(=O)O[C@H]2[C@H]1CC/C(COC(=O)C(=O)c1c[nH]c3ccccc13)=C\CC[C@@]1(C)O[C@@H]21,-46.5% (active)
6,c1ccc(-c2c(-c3ccccc3)[n+](Cc3ccc4ccccc4c3)c(-c3ccc(-c4nc5ccccc5s4)cc3)n2Cc2ccc3ccccc3c2)cc1,-57.2% (active)
7,NC[C@@H]1CCN(c2cc3c(cc2F)c(=O)n(N)c(=O)n3Cc2ccc(-c3ccccc3)cc2)C1,90.4% (inactive)
8,CN1CCN(c2ccc(-c3ccc4ncc(C#N)c(Nc5ccc(F)c(Cl)c5)c4c3)cc2)CC1,22.3% (inactive)
9,COc1cc(/C=C\C(=O)O)ccc1OCc1ccccc1,122% (inactive)
10,CN1CCN(CCCCCN=c2cc3c(=O)n(CCCCCN4CCN(C)CC4)c(=O)c4c(NCCCCCN5CCN(C)CC5)cc5c(O)n(CCCCCN6CCN(C)CC6)c(=O)c2c5c4-3)CC1,51.5% (inactive)
11,CCOc1ccc(-c2nc3ccc(-c4nc5ccc(N6CCN(C)CC6)cc5[nH]4)cc3[nH]2)cc1,-57.9% (active)
12,COc1cc(N)ccc1Nc1c2ccccc2nc2ccccc12,48.2% (inactive)
13,O=C(O)C[C@H](O)C[C@H](O)/C=C/c1c(C2CC2)nc2ccccc2c1-c1ccc(F)cc1,66.2% (inactive)
14,COc1cc(C2CC(c3ccc(SC)cc3)=NN2C(C)=O)cc(OC)c1OC (stereo not given),17.6% (inactive)
15,O=C(Nc1ccc(F)cc1)Nc1ccc(CCO)cc1,101% (inactive)
16,COc1c(Cl)c2c(c(OC)c1OC)-c1ccc(SC)c(=O)cc1[C@@H](NC(=O)OCC(F)(F)F)CC2,-35.4% (active)
17,O=C(NNc1ccccc1)c1ncc[nH]1,7.71% (active)
18,CN(C)c1nc2c([nH]1)c(=O)n(C)c(=O)n2C,108% (inactive)
19,COc1ccc(/C=C(\C#N)c2cc3ccccc3n2C)cc1,0.415% (active)
20,COc1ccc(-c2nc(SCCC(C)C)nc(N/N=C(/C)c3ccc(N)cc3)c2C#N)cc1,83.8% (inactive)

row,SMILES,growth
1,O=C(NCc1ccccc1)c1cccc([N+](=O)[O-])c1,101% (inactive)
2,COc1ccc(N(C)c2nc(Cl)nc3cnn(C)c23)cc1,-4.95% (active)
3,CCOC(=O)C1(N)CCCCC1,110% (inactive)
4,Cc1nc(Nc2ccc(NC(=S)Nc3ccccc3)cc2)nc2nc(Nc3ccc(S(=O)(=O)O)cc3)[nH]c(=O)c12,132% (inactive)
5,O=C(/C=C\c1ccccc1)N1c2ccccc2CC1c1c[nH]c2ccccc12 (stereo not given),73.5% (inactive)
6,CCC1(c2ccccc2)Oc2ccccc2-n2c(C#N)c3ccccc3c2C1=O (stereo not given),92.8% (inactive)
7,c1ccc2nc(Cn3cc[n+](Cc4ccc5ccccc5n4)c3)ccc2c1,8.58% (active)
8,COC(=O)c1c2c(n3ccc(C)cc13)C(=O)c1ccccc1C2=O,57.6% (inactive)
9,CCOC(=O)CC1CSC(c2cccc(Cl)c2)=N1 (stereo not given),98.8% (inactive)
10,Cc1cccc2c1O/C(=C\c1ncc([N+](=O)[O-])n1C)C2=O,-9.87% (active)
11,COc1ccc(-c2c3c(nn2-c2ccc(N)cc2)CCc2cnoc2-3)cc1OC,93.1% (inactive)
12,O=C(c1ccccc1)c1ccco1,86.1% (inactive)
13,CCCCN(CCCC)CCC(=O)c1ccc(OC)c2ccccc12,81.1% (inactive)
14,CCOC(=O)c1c(C)nc2c(c1N)CC(=O)N2CCc1ccccc1,-3.38% (active)
15,COc1ccc(-n2cnc3c(sc4ncc(Cl)cc43)c2=O)cc1,90.1% (inactive)
16,COc1ccc(OC)c(CCn2cncc2-c2c[nH]c3cc(Br)ccc23)c1,-9.46% (active)
17,CCCCCC/C=C\CCCCCCCCOc1ccc(CCOP(=O)(O)OCC[N+](C)(C)C)cc1,-15.1% (active)
18,CCOC(=O)c1c(C)nc2c(c1N)/C(=C/c1ccc[nH]1)C(=O)N2Cc1ccc(C(F)(F)F)cc1,96.7% (inactive)
19,O=C(/C=C/c1ccccc1Br)c1cccc(OCCCCOc2cccc(C(=O)/C=C/c3ccccc3Br)c2)c1,92% (inactive)
20,O=c1[nH]c(-c2ccc(Cl)cc2)nc2sc3c(c12)CCCC3,90.7% (inactive)
